A selection: hits, their analogues and other compounds. The true share with any hit is near 5.9%.
TGFb inhibitor: qHTS for Inhibitors of TGF-b. HepG2 CAGA-GFP TGF-b/SMAD3 reporter, GFP fluorescence, 18 h; TGF-beta stimulated, 500 pg/mL final. Potency, µM (doses to about 46.1 µM), for inactives: at the top dose activity, negative = inhibition, usual class: inhibitors. 1.2% of 410,000 active; also: % is scaled to controls: 0 for no effect and ±100 for the full control effect; nearly all actives have a fitted effect of over 65% in size
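Smad-responsive CAGA-GFP expression was quantified in HEPG2 cells exposed to compounds and 500 pg/mL final TGF-beta for 18 h at 37 degrees C; unstimulated wells defined full inhibition.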
HepG2 tox: qHTS for Inhibitors of TGF-b: Cytotox Counterscreen; HepG2 CAGA-GFP viability, ATP luminescence, 18 h; Potency, µM (series often up to 46.1 µM), without a hit: at the highest dose activity change, negative = cytotoxicity, actives largely listed as cytotoxic; 0.76% of 410,000 active
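HepG2 CAGA-GFP cells (1000/well, DMEM with 1% FBS) received compound, then TGF-beta at 500 pg/mL final, and were incubated 18 hours at 37 degrees C. Viability was read by CellTiter-Glo luminescence. Media-only wells were set as complete cell-killing and DMSO as no toxicity.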
KB-V1 cytotox: qHTS assay for MDR1-selective chemotherapeutics: Primary screen using the drug-selected MDR subline cells KB-V1; KB-V1 MDR cells viability, CellTiter-Glo, 72 h; 3.4% of 400,000 active; AID 1347076, 2019; Potency, µM (doses to about 46.1 µM), hits mostly cytotoxic; also: % is scaled to controls: 0 for no effect and ±100 for the full control effect; nearly all actives have a fitted effect of over 60% in size
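Cytotoxicity via CellTiter-Glo luminescence after 72 h compound exposure at 37 degrees C. Cells: drug-selected KB-V1 line, DMEM phenol-red free plus 10% FBS. Compounds tested at multiple concentrations; normalized data fitted to concentration-effect curves.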
S2 tox: Viability Counterscreen for Primary qHTS for Inhibitors of ATXN expression | Potency, µM (highest dose often 56.7 µM), usual class: cytotoxic | AID 651635, 2014 | 0.49% of 400,000 active | S2 cells (HEK-293 line with an ATXN2-luciferase reporter) viability, CellTiter-Fluor protease fluorescence, 24 h; also: nearly all actives have a fitted effect of over 40% in size
KB-3-1 tox: qHTS assay for MDR1-selective chemotherapeutics: Primary screen using the parental adenocarcinoma cell KB-3-1; Potency, µM (titrated, usually from 46.1 µM), most hits filed as cytotoxic; KB-3-1 viability, CellTiter-Glo ATP luminescence, 72 h; 1.4% of 400,000 active; also: % is scaled to controls: 0 for no effect and ±100 for the full control effect; nearly all actives have a fitted effect of over 60% in size
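72 h, 37 °C compound treatment of KB-3-1 parental cells; CellTiter-Glo added, 10 min, luminescence read. Data corrected against DMSO-only plates and normalized before curve fitting.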
ATXN2 expr inh: Primary qHTS for Inhibitors of ATXN expression; HEK-293 ATXN2-luciferase reporter, luminescence, 24 h; Potency, µM (titrated, usually from 57 µM), inactives show at the top dose activity change, negative = inhibition, actives largely listed as inhibitors; 0.72% of 360,000 active; also: % is scaled to controls: 0 for no effect and ±100 for the full control effect; nearly all actives have a fitted effect of over 55% in size
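ATXN2-luciferase reporter cells (luciferase flanked by upstream and downstream ATXN2 gene portions) were treated 24 h at 37 °C with compounds at up to 57 uM. SteadyGlo luminescence gave expression; GF-AFC fluorescence gave viability.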
An asterisk follows results filed as active; i = inactive; ? = inconclusive; . = not tested or not shown; ! = not active in a repeat; [ ] = remark or other dose. Calls follow the shape of the dose curve; as a rule, active = well fitted curve in the direction sought with a large enough effect; inconclusive = small, poorly fitted or top-dose-only effect, or another doubt; inactive = no such curve, though single readings can be large; an effect the other way counts as inactive or inconclusive. Potency is read from the fitted curve at half-maximal effect.

SMILES	TGFb inhibitor	HepG2 tox	KB-V1 cytotox	S2 tox	KB-3-1 tox	ATXN2 expr inh
Oc1ccc(/C=N/n2c(-c3ccco3)csc2=Nc2cccnc2)c(O)c1	?	-24%	?	?	i	?
CCN(C(=O)CN1C(=O)c2ccccc2Sc2ccc(C(=O)OC)cc21)c1cccc(C)c1	.	-3%	.	.	.	.
C=C(C)C1CCC(C)=C1CC(C)(C)/C=N\n1cnnc1 (stereo not given)	-2%	-35%	15µM*	i	i	-7%
O=C(Nc1ccc(Br)cc1F)c1cc(S(=O)(=O)NC2CCCC2)ccc1F	?	-65%	.	.	.	.
O=C(NCc1nnc(SCc2ccc(C(F)(F)F)cc2)n1-c1ccccc1)C12CC3CC(CC(C3)C1)C2	?	-25%	16µM*	?	?	-6%
COc1ccccc1N(Cc1ccccc1)S(=O)(=O)c1cccc(C(=O)NC2CC(C)(C)NC(C)(C)C2)c1	-15%	13µM*	i	?	?	?
c1ccc(-c2noc(-c3ccc4c(c3)OCO4)n2)nc1	-10%	1.6µM*	4.1µM*	i	4.6µM*	?
CCOc1ccc2c(c1)[N+](C)(C)C(C)(C)C=C2C	-3%	-9%	i	i	8.2µM*	-5%
COC(=O)c1ccc(Cl)c(NS(=O)(=O)c2ccc3c(c2)OCCO3)c1	-8%	-5%	9.2µM*	i	5.8µM*	-12%
Cc1ccc(-n2cccc2C(=O)NS(=O)(=O)c2ccc(C)cc2)cc1	-1%	5%	i	i	i	14%
CN(C)c1ccc(-c2nc3ccc(Cl)cn3c2Nc2ccc3c(c2)OCCO3)cc1	-1%	-21%	i	i	i	40%
Cc1ccc(C)c(NC(=O)Cn2cc(C(=O)c3ccncc3)c(=O)c3cc(F)ccc32)c1	-2%	6%	.	.	.	.
CC(C)Cn1c(SC(C)C(=O)Nc2ccc3c(c2)OCCO3)nc2ccccc2c1=O (stereo not given)	-20%	-28%	21µM*	i	i	-16%
C#C[C@]1(O)CC[C@@H]2[C@@H]3CCC4=CC(=O)CC[C@@H]4[C@H]3CC[C@@]21CC	.	.	.	.	.	-19%
COc1ccccc1CNc1ncnc2c1nnn2C	2%	5%	.	.	.	.
Cc1cc([N+](=O)[O-])ccc1NCc1ccccc1[N+](=O)[O-]	3%	5%	i	?	?	0%
Cc1cc2nccc(/C=C/c3ccc(N(C)C)cc3)c2cc1C	5%	-3%	i	.	i	.
Fc1ccccc1COc1ccc(Br)cc1CNCc1ccncc1	-11%	-41%	?	i	?	-24%
OCCN(Cc1cccnc1)Cc1ccccn1	6%	-1%	10µM*	?	i	-25%
COc1ccc2oc(C(=O)N(C)CCOc3ccc(Cl)cc3)c(C)c2c1	0%	-17%	i	i	i	-15%
CCCCn1cnc2cc(NCc3ccc(OCC)cc3)ccc21	10µM*	-34%	i	i	i	8%
O=C(NCCc1ccccc1)C(c1cccs1)N(C(=O)c1csnn1)C1CC1 (stereo not given)	-19%	-3%	i	i	i	13%
Cc1cc(NC(=O)CC2CCCC2)n(-c2nc3ccccc3[nH]2)n1	-15%	-36%	18µM*	?	?	-30%
COc1ccccc1CN1CCOc2ccc(CN3CCC(Oc4cccnc4)CC3)cc2C1	.	.	.	i	.	.
Cc1ccc(S(=O)(=O)N(CC(O)Cn2c3ccccc3c3ccccc32)c2cccc(C(=O)NCCO)c2)cc1 (stereo not given)	13µM*	16µM*	i	.	?	?
SMILES	TGFb inhibitor	HepG2 tox	KB-V1 cytotox	S2 tox	KB-3-1 tox	ATXN2 expr inh
CCc1nnc(N/N=C/c2cccs2)n1N	13µM*	-98%	i	i	i	-9%
COc1ccc(Cn2nnnc2C(c2cccs2)N2CCSCC2)cc1 (stereo not given)	-30%	6%	i	i	i	-13%
Cc1noc(Cn2c(=O)c3ccccc3n(CC(=O)Nc3ccc(F)cc3F)c2=O)n1	-4%	5%	i	.	i	.
O=C(Nc1ccc([N+](=O)[O-])cc1Cl)c1ccccc1O	?	-35%	16µM*	.	2.9µM*!	.
CCCCCCCCC1=NCCc2c1[nH]c1ccccc21	?	16µM*	i	i	i	-34%
CN(CCO)C(=O)c1cn(C2CCCN(Cc3cc4ccccc4s3)C2)nn1 (stereo not given)	.	.	.	i	.	.
Nc1ccccc1N=c1ssnc1Cl	15%	-9%	i	i	i	-2%[11.3 µM]
CCC(C)(C)c1ccc(OCCCC[n+]2ccc(C)cc2)c(C(C)(C)CC)c1	16µM*	13µM*	i	?	12µM*	20µM*
CCOC(=O)c1[nH]cnc1N=Nc1c(O)ccc2ccccc12	0%	4%	?	10µM*	i	11µM*
C=CCN(CC=C)Cc1c(O)ccc2c1oc(=O)c1ccccc12	1%	1%	10µM*	i	i	-6%
CCOc1ccc(N2C(=O)N(Cc3ccc(C)cc3C)c3ccccc3S2(=O)=O)cc1	0%	-10%	i	i	i	-6%
C=CCn1c(SC(F)F)nc2scc(-c3ccco3)c2c1=O	10µM*	-17%	i	i	i	53%
COc1ccc(Cn2c(C3CCCCC3)nc3c(c(=O)c4ccccc4n3C)c2=O)cc1	12%	-17%	?	i	i	.
O=C(Nc1sc2c(c1C(=O)NCc1ccccc1)CCCC2)c1cc(=O)c2ccccc2o1	3%	9%	i	i	i	25%
COc1ccccc1CN(Cc1ccco1)c1cnc(S(C)(=O)=O)nc1C(=O)Nc1ccccc1Cl	-2%	2%	?	i	i	6%
CN(CC1COCCO1)C(=O)c1cnn(-c2nccc(-c3ccccc3C(F)(F)F)n2)c1C1CC1 (stereo not given)	.	.	.	i	.	.
COCCCC/C(=N\OCCN)c1ccc(C(F)(F)F)cc1	2%	-41%	?	?	?	16µM*!
CC(=O)Nc1ccc(NC(=O)C2CCN(S(=O)(=O)c3cccc4nonc34)CC2)cc1	-22%	-5%	i	i	i	-10%

Source: PubChem BioAssay
